Our source for the residual activity values is ChEMBL document CHEMBL2218924, “A broad activity screen in support of a chemogenomic map for kinase signalling research and drug discovery” (Biochem J, 2013).

In test [1] the target is BDNF/NT-3 growth factors receptor (Homo sapiens) (UniProt Q16620). The following applies: at 10 µM.
The target of test [2] is T1, Tyrosine-protein kinase TXK (Homo sapiens) (UniProt P42681).
T1 sequence (whole entry): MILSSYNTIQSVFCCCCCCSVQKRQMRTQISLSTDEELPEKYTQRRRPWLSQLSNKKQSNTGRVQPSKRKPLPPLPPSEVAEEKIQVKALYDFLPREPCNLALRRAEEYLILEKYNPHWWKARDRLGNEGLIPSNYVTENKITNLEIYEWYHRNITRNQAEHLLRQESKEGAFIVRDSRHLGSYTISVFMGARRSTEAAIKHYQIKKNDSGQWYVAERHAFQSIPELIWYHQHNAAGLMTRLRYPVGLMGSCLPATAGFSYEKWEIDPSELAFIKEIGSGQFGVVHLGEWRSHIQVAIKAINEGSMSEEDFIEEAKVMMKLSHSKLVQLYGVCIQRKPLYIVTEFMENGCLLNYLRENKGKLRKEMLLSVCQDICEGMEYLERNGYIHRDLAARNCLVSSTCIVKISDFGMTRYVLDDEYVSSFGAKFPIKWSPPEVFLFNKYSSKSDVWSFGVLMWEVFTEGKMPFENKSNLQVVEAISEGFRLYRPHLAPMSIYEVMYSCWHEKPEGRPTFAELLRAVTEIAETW
Conditions: at 1 µM.

Test [3] addresses T1, Tyrosine-protein kinase TXK (Homo sapiens). Conditions: at 10 µM.
The target in test [4] is T2, Serine/threonine-protein kinase ULK2 (Homo sapiens) (UniProt Q8IYT8).
T2 sequence (whole entry): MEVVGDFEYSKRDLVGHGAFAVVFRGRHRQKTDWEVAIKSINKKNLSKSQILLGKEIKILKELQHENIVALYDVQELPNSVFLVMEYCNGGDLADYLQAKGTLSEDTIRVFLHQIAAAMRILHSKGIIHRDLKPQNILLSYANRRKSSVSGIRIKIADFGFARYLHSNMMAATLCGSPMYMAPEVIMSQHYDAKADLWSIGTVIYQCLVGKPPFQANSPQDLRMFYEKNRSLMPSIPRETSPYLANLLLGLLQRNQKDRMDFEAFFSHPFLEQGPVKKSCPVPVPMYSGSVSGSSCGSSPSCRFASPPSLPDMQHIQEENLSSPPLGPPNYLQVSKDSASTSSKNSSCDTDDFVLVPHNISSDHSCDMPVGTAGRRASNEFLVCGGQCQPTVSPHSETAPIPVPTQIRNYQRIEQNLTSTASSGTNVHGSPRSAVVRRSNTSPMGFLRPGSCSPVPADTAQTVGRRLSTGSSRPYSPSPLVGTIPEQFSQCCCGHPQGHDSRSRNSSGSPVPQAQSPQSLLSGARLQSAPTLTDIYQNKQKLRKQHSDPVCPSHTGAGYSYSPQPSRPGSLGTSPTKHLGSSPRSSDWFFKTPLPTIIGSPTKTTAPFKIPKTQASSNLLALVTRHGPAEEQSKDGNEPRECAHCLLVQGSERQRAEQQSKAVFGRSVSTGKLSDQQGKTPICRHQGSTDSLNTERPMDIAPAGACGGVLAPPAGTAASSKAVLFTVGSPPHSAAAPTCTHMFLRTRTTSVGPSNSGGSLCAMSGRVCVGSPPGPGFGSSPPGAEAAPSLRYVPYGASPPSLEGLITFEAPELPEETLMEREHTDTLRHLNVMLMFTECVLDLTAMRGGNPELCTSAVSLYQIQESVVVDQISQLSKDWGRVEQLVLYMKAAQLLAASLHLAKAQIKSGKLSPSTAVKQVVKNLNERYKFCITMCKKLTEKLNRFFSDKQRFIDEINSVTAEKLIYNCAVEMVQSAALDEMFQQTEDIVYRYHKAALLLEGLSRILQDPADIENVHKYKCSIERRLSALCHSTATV
The following applies: at 1 µM.

Test [5] has as its target T2, Serine/threonine-protein kinase ULK2 (Homo sapiens). Conditions: at 10 µM.
Test [6] concerns the target T3, Serine/threonine-protein kinase ULK3 (Homo sapiens) (UniProt Q6PHR2).
T3 sequence (whole entry): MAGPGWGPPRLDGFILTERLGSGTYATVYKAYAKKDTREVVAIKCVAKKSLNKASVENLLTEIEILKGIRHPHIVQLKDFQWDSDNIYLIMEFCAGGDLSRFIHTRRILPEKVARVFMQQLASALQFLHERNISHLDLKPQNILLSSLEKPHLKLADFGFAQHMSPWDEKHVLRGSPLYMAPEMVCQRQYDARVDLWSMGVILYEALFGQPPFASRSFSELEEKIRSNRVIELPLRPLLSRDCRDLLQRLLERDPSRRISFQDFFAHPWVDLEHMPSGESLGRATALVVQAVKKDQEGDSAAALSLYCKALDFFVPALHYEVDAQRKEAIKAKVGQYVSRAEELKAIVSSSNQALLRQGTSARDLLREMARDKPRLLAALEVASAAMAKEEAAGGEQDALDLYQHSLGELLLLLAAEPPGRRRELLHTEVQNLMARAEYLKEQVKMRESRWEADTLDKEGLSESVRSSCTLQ
Conditions: at 1 µM.

In test [7] the target is T3, Serine/threonine-protein kinase ULK3 (Homo sapiens). Conditions: at 10 µM.
The target in test [8] is Serine/threonine-protein kinase VRK2 (Homo sapiens) (UniProt Q86Y07). Conditions: at 1 µM.
Test [9] shares this target. Conditions: at 10 µM.
In test [10] the target is Serine/threonine-protein kinase WNK2 (Homo sapiens) (UniProt Q9Y3S1). Conditions: at 1 µM.
Sequence of Serine/threonine-protein kinase WNK2 (Homo sapiens) (Q9Y3S1 whole entry): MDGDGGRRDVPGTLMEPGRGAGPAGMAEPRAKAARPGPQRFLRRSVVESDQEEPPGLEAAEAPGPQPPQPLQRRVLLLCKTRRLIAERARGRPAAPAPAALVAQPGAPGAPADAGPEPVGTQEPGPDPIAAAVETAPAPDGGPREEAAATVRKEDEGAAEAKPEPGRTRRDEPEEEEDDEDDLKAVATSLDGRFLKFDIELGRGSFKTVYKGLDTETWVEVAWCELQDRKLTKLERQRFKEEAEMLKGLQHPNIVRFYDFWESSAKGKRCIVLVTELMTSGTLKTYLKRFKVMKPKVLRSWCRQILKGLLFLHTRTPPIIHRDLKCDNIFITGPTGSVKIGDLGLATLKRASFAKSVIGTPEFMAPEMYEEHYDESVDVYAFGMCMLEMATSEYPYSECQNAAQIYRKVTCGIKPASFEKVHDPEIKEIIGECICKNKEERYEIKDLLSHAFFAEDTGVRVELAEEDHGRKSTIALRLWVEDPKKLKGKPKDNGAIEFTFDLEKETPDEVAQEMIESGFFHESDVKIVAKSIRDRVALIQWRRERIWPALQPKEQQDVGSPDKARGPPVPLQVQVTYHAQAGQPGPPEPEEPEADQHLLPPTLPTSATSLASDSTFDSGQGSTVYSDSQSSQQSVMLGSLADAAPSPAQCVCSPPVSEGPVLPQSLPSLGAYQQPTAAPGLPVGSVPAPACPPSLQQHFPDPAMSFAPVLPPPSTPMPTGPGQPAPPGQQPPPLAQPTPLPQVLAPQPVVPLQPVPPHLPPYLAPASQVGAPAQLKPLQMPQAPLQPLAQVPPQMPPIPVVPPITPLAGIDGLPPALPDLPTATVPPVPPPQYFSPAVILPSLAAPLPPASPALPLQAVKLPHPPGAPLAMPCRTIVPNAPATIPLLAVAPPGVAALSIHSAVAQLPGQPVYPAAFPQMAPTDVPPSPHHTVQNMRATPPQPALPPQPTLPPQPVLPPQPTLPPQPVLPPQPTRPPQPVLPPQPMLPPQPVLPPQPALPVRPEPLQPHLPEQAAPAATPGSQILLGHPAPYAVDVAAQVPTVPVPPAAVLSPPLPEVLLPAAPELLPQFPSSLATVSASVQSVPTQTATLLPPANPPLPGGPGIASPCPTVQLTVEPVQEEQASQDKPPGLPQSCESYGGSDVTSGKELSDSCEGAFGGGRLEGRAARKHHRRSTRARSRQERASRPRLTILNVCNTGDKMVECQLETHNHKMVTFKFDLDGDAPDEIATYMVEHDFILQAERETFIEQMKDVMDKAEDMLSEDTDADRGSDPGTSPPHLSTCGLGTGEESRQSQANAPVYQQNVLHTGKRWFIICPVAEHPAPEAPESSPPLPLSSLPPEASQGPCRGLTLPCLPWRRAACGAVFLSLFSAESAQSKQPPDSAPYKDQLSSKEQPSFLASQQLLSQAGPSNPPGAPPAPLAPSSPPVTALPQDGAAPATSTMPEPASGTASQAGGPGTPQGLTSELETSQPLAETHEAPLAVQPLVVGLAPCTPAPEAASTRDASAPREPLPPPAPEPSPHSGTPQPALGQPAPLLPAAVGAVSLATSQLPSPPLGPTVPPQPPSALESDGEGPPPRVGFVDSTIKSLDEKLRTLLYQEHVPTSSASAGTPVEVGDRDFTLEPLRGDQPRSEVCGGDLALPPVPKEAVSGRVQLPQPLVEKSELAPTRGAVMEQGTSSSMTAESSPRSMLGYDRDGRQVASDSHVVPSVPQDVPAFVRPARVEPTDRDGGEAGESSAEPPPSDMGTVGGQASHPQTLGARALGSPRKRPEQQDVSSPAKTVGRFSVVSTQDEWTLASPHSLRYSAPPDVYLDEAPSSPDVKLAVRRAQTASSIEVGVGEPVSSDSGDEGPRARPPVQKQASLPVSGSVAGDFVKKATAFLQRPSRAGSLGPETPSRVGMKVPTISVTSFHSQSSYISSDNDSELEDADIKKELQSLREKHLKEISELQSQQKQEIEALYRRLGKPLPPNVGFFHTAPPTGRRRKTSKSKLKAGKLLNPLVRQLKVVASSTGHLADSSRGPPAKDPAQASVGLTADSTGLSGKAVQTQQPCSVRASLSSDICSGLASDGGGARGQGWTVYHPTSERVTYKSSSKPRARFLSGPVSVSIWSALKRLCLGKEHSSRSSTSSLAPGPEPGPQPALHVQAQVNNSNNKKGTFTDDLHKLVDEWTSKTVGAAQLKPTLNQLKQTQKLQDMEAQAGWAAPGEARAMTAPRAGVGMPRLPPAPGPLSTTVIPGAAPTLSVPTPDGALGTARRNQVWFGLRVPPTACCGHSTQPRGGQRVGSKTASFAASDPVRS
For test [11] the target is unchanged. The following applies: at 10 µM.
Test [12] concerns the target Serine/threonine-protein kinase WNK3 (Homo sapiens) (UniProt Q9BYP7). Conditions: at 1 µM.
For test [13] the target is unchanged. The following applies: at 10 µM.
The target in test [14] is Tyrosine-protein kinase Yes (Homo sapiens) (UniProt P07947). The following applies: at 1 µM.
Sequence of Tyrosine-protein kinase Yes (Homo sapiens) (P07947 2-543 limits assumed): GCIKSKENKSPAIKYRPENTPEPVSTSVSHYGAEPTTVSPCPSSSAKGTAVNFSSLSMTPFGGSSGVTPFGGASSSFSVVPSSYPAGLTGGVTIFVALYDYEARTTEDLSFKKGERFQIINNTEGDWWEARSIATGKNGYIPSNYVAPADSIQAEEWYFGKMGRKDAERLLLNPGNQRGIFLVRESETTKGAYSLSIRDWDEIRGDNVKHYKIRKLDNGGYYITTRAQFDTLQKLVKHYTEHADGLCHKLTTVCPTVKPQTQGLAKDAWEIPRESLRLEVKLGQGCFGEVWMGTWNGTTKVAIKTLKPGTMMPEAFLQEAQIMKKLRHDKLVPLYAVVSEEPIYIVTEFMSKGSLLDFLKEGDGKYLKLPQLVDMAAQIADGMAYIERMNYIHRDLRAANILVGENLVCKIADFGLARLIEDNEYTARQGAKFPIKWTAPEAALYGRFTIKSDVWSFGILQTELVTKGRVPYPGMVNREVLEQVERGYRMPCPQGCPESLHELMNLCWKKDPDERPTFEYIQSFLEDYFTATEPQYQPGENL
Test [15] shares this target. Conditions: at 10 µM.
Test [16] deals with T4, Tyrosine-protein kinase ZAP-70 (Homo sapiens) (UniProt P43403).
T4 sequence (whole entry): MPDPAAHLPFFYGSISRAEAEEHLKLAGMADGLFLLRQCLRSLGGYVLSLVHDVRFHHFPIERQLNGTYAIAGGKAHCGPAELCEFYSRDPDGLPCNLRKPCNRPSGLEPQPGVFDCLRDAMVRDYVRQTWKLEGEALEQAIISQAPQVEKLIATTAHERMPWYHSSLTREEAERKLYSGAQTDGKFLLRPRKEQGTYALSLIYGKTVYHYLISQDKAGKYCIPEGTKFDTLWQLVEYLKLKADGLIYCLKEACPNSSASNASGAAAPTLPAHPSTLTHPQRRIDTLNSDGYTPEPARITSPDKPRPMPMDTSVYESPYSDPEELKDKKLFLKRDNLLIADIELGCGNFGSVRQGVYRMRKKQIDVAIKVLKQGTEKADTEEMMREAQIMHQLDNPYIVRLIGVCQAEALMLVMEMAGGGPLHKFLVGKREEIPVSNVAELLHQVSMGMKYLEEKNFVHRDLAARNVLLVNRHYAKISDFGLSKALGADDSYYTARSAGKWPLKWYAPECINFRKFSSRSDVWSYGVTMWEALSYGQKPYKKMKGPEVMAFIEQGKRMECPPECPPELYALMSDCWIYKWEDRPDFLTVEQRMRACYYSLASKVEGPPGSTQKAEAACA
The following applies: at 1 µM.

The target of test [17] is Death-associated protein kinase 3 (Homo sapiens) (UniProt O43293). Conditions: at 1 µM.
Sequence of Death-associated protein kinase 3 (Homo sapiens) (O43293 whole entry, looked up): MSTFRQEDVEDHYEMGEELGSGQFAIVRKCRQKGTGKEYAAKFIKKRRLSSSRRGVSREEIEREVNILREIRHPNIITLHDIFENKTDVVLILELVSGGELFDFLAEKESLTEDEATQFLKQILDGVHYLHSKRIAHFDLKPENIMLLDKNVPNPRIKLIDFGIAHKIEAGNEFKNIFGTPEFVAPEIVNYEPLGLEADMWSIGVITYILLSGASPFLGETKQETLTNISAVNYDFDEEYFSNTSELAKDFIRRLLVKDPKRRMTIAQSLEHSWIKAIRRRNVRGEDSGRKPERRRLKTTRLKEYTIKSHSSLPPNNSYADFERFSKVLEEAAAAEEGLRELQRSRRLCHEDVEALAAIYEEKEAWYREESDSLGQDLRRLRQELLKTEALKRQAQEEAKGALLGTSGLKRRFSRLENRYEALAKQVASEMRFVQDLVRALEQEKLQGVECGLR
For test [18] the target is unchanged. Conditions: at 10 µM.
The target in test [19] is RAF proto-oncogene serine/threonine-protein kinase (Homo sapiens) (UniProt P04049). The following applies: at 1 µM.
For test [20] the target is unchanged. The following applies: at 10 µM.

Sequence of Serine/threonine-protein kinase WNK3 (Homo sapiens) (Q9BYP7 whole entry): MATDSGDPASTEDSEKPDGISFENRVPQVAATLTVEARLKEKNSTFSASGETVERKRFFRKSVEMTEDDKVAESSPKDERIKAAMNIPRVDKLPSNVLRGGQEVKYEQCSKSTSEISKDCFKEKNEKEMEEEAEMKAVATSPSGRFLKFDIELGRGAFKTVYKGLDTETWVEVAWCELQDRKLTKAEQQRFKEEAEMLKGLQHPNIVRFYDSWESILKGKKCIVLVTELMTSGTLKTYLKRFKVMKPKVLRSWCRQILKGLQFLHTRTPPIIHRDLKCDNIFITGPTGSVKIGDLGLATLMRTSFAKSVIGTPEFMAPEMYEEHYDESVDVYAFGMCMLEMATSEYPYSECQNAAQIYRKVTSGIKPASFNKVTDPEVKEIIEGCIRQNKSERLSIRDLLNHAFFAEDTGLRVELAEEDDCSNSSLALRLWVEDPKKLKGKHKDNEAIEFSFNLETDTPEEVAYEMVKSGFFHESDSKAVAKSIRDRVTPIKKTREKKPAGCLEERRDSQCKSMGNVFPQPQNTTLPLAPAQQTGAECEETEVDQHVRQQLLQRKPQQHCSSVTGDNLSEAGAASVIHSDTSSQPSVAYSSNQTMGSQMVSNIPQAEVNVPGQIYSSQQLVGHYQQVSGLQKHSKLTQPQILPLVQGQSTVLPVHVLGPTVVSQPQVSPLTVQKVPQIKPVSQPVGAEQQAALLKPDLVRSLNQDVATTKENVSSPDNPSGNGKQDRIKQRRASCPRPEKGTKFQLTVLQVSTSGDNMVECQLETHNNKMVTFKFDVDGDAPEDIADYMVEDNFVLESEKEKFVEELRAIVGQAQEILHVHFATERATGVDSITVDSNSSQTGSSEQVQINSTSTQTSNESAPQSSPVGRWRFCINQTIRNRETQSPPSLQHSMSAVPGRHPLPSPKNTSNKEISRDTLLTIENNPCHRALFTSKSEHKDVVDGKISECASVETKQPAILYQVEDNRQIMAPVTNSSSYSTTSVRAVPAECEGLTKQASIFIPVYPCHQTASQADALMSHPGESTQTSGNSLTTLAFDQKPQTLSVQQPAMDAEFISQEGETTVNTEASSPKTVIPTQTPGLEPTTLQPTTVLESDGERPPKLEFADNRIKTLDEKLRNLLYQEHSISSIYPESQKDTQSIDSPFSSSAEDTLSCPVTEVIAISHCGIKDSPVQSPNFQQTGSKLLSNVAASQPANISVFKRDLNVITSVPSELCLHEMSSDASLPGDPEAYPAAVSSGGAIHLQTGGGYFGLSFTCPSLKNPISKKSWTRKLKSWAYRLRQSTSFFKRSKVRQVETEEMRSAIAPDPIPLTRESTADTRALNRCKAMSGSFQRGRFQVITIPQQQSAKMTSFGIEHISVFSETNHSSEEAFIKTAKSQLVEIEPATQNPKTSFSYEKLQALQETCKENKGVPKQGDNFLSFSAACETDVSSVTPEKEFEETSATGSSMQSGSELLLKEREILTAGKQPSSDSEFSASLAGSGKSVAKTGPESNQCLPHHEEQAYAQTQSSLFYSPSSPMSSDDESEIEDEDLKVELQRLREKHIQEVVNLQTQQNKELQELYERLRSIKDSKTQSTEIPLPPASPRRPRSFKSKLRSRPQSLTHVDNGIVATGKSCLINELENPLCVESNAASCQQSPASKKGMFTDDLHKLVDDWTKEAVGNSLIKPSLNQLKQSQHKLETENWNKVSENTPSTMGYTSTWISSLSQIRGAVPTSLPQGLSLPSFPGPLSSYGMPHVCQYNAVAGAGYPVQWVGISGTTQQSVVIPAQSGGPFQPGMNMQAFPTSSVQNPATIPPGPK

`Cn1cnc2cc3c(Nc4cccc(Br)c4)ncnc3cc21`: the residual activity in test [1] was determined as 68%; in test [2] it was 89%; in [3] it was 60%; in test [4], 106%; in test [5], 99%; in test [6], 112%. Also, the residual activity in [7] was 74%; in test [8], 98% (inactive); in test [9], 95%; in test [10] it was 105% (inactive); in [11] it was 85%; in test [12] it was 93% (inactive). Moreover, the residual activity in test [13] worked out at 90%; in [14], 31%; in [15], 14%; in [16], 87%; in [17], 89%; in [18], 101%. The residual activity amounted to 85% in [19] and 90% in test [20].
With `Cc1nc(-c2ccccc2)c(-c2ccncc2)o1`, the residual activity amounted to 53% in test [1]; 86% in test [2]; 88% in test [3]; 118% in test [4]; 112% in test [5]; 104% in test [6]. Also, the residual activity in [7] is 104%; in test [8], 109% (inactive); in test [9], 103%; in [10], 117% (inactive); in [11] it was 101%; in test [12], 104% (inactive). The residual activity in [13] was determined as 100%; in test [14] it was 121%; in test [15], 99%; in [16], 127%; in test [17] it was 106%; in test [18], 94%. Moreover, the residual activity in [19] amounted to 60%; in test [20], 40%.
As to `CN(C)c1ccc(/C=C2\C(=O)Nc3ccccc32)cc1`, the residual activity in test [1] was 5%; in test [2], 108%; in test [3], 69%; in test [4] it was 107%; in [5], 70%; in [6] it was 100%. Moreover, the residual activity in test [7] was 49%; in test [8], 113% (inactive); in test [9], 87%; in test [10], 110% (inactive); in [11] it was 76%; in test [12], 117% (inactive). Besides, the residual activity was found to be 90% in [13]; 98% in test [14]; 64% in test [15]; 121% in [16]; 108% in test [17]; 97% in test [18]. Moreover, the residual activity is 94% in test [19] and 85% in test [20].
For the compound `COc1ccc(C(=O)Nc2sc3c(c2C(N)=O)CCCC3)cc1OC`, the residual activity in [1] stood at 71%; in test [2], 93%; in test [3], 73%; in [4], 102%; in test [5], 92%; in [6], 99%. Moreover, the residual activity in test [7] is 84%; in [8], 107% (inactive); in [9], 85%; in test [10], 104% (inactive); in [11], 84%; in test [12], 101% (inactive). The residual activity was found to be 94% in test [13]; 106% in test [14]; 90% in [15]; 103% in [16]; 76% in test [17]; 106% in [18]. The results for the residual activity in test [19] and in [20] were 87% and 94%, respectively.
For the compound `Cc1nc2cc3nc(-c4cccs4)cnc3cc2n1C`, the residual activity came out at 45% in [1]; 108% in test [2]; 75% in test [3]; 108% in test [4]; 107% in test [5]; 106% in [6]. Moreover, the residual activity was 85% in test [7]; 111% (inactive) in test [8]; 84% in test [9]; 117% (inactive) in test [10]; 94% in test [11]; 124% (inactive) in [12]. Moreover, the residual activity in test [13] was found to be 71%; in [14] it was 106%; in test [15] it was 59%; in [16], 135%; in [17] it was 97%; in test [18], 102%. The residual activity in test [19] was 97%; in test [20], 95%.
As to `CC(=O)O/N=C1\C(=C2\C(=O)Nc3cc(Br)ccc32)Nc2ccccc21`, the residual activity in [1] amounted to 1%; in [2] it was 74%; in test [3], 19%; in [4] it was 93%; in test [5], 101%; in test [6], 95%. Also, the residual activity in test [7] was 66%; in test [8] it was 99% (inactive); in test [9], 97%; in [10], 104% (inactive); in test [11] it was 92%; in test [12], 101% (inactive). Moreover, the residual activity in test [13] was found to be 94%; in [14] it was 42%; in test [15], 4%; in test [16], 106%; in [17], 99%; in test [18], 71%. For the same compound, the residual activity was determined as 80% in test [19] and 75% in test [20].

As a reminder, the residual activity is the signal under treatment as a percentage of the control signal.
